Experimental findings from a collection of fitness landscapes (doi:10.1016/j.celrep.2020.107928) are described below.

Whole data set: some 81,000 sequences, median “one-hybrid fitness for binding NBS DNA” near -0.1, cut for the highest 2% near 0.36. The entries come from a sample that favours the highest values as a whole. Where only a bound is given, the exact number is not on record here.

B1: Caulobacter ParB omega fusion; a variant is named by its letters at X, in order, B8GW30 (parent)
chain: MESVVVGEPGMSEGRRGLGRGLSALLGEVDAAPAQAPGEQLGGSREAPIEILQRNPDQPRRTFREEDLEDLSNSIREKGVLQPILVRPSPDTAGEYQIVAGERAWRAAQRAGLKTVPIMVRELDDLAVLEIGIIENVQRADLNVLEEALSYKVLMEKFERTQENIAQTIGKSXSHVANXMRLLXLPDEVQSYLVSGELTAXHARAIAAAADPVALAKQIIEGGLSVRETEALARKAPNLSAGKSKGGRPPRVKDTDTQALESDLSSVLGLDVSIDHRGSTGTLTITYATLEQLDDLCNRLTRGI

In the experiment the parent is B1. The experiment is described as follows: one-hybrid fitness for binding NBS DNA (the Noc-binding site; scaled: cognate 1, non-cognate 0); higher = stronger binding. The conditions noted are these: with NBS DNA site. The method in brief:
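Bacterial one-hybrid selection in E. coli USO rpoZ- hisB- pyrF- with a HIS3 reporter carrying the site 19 bp from the promoter, screening Caulobacter ParB libraries with four specificity codons randomised (NNS). Cells grew 48 hours at 37°C on M9-minus-histidine plus 0.1 mM IPTG and 5 mM 3-AT. Plasmids before and after selection were Illumina-sequenced, three replicate libraries pooled, and variants under 10 reads dropped. Fitness is the log change in variant-to-wild-type read ratio, rescaled to cognate 1, non-cognate 0.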
Regarding IAMY, the “one-hybrid fitness for binding NBS DNA” value is no more than 0.2.

Take QCIF: the “one-hybrid fitness for binding NBS DNA” value is no more than 0.2.

Consider PRQG, for which the “one-hybrid fitness for binding NBS DNA” value is no more than 0.2.

In the case of VKPT, the “one-hybrid fitness for binding NBS DNA” value was no more than 0.2.

As for YCVL, the “one-hybrid fitness for binding NBS DNA” value was no more than 0.2.

DHNQ: the “one-hybrid fitness for binding NBS DNA” value is no more than 0.2.

Turning to SNYG, the “one-hybrid fitness for binding NBS DNA” value was no more than 0.2.

Turning to PCIT, the “one-hybrid fitness for binding NBS DNA” value was no more than 0.2.

Take NGMR: the “one-hybrid fitness for binding NBS DNA” value is no more than 0.2.

As for RLHW, the “one-hybrid fitness for binding NBS DNA” value was no more than 0.2.

For LRLN, the “one-hybrid fitness for binding NBS DNA” value is no more than 0.2.

With RGQR, the “one-hybrid fitness for binding NBS DNA” value was no more than 0.2.

For the variant QHGN, the “one-hybrid fitness for binding NBS DNA” value was no more than 0.2.

For the variant QHHN, the “one-hybrid fitness for binding NBS DNA” value was no more than 0.2.

Consider QHHQ, for which the “one-hybrid fitness for binding NBS DNA” value was no more than 0.2.

Turning to QHRN, the “one-hybrid fitness for binding NBS DNA” value is 0.334.

For the variant QHPR, the “one-hybrid fitness for binding NBS DNA” value came out at 0.248.

As to QHYR, the “one-hybrid fitness for binding NBS DNA” value was found to be 0.471.

Turning to QHGR, the “one-hybrid fitness for binding NBS DNA” value was determined as 0.546.

On to QHHR, for which the “one-hybrid fitness for binding NBS DNA” value came out at 0.571.

With QHWR, the “one-hybrid fitness for binding NBS DNA” value was 0.363.

Regarding QHIR, the “one-hybrid fitness for binding NBS DNA” value was 0.352.

In the case of QHGD, the “one-hybrid fitness for binding NBS DNA” value is no more than 0.2.

Consider QHRR, for which the “one-hybrid fitness for binding NBS DNA” value was 0.989.

Regarding IYTG, the “one-hybrid fitness for binding NBS DNA” value is no more than 0.2.

Turning to QEPT, the “one-hybrid fitness for binding NBS DNA” value was no more than 0.2.

Take QKVW: the “one-hybrid fitness for binding NBS DNA” value was no more than 0.2.

Turning to HKNP, the “one-hybrid fitness for binding NBS DNA” value is no more than 0.2.

Turning to NTTN, the “one-hybrid fitness for binding NBS DNA” value was no more than 0.2.

For the variant VWNG, the “one-hybrid fitness for binding NBS DNA” value is no more than 0.2.

Regarding CAIM, the “one-hybrid fitness for binding NBS DNA” value was no more than 0.2.

For PVVW, the “one-hybrid fitness for binding NBS DNA” value is no more than 0.2.

For YKVT, the “one-hybrid fitness for binding NBS DNA” value was no more than 0.2.

On to VSTT, for which the “one-hybrid fitness for binding NBS DNA” value was no more than 0.2.

For the variant QSTH, the “one-hybrid fitness for binding NBS DNA” value is no more than 0.2.

Consider QMTL, for which the “one-hybrid fitness for binding NBS DNA” value is no more than 0.2.

Take QPTT: the “one-hybrid fitness for binding NBS DNA” value was no more than 0.2.

Consider QMTT, for which the “one-hybrid fitness for binding NBS DNA” value is 0.463.

As for QLTP, the “one-hybrid fitness for binding NBS DNA” value is no more than 0.2.

Regarding QSTT, the “one-hybrid fitness for binding NBS DNA” value was found to be 0.403.

For the variant QLTS, the “one-hybrid fitness for binding NBS DNA” value was determined as 0.307.

As to QSTN, the “one-hybrid fitness for binding NBS DNA” value is no more than 0.2.

In the case of QCTT, the “one-hybrid fitness for binding NBS DNA” value was determined as 0.486.

As to QMTQ, the “one-hybrid fitness for binding NBS DNA” value was no more than 0.2.

Turning to QLTT, the “one-hybrid fitness for binding NBS DNA” value was 0.393.

Consider QITT, for which the “one-hybrid fitness for binding NBS DNA” value is 0.314.

As to LYGT, the “one-hybrid fitness for binding NBS DNA” value is no more than 0.2.

Regarding ACDR, the “one-hybrid fitness for binding NBS DNA” value was no more than 0.2.

Take DHGS: the “one-hybrid fitness for binding NBS DNA” value was no more than 0.2.

Consider GRAP, for which the “one-hybrid fitness for binding NBS DNA” value is no more than 0.2.

Regarding MVHG, the “one-hybrid fitness for binding NBS DNA” value is no more than 0.2.

In the case of SQHN, the “one-hybrid fitness for binding NBS DNA” value was no more than 0.2.

Regarding QKTM, the “one-hybrid fitness for binding NBS DNA” value was no more than 0.2.

Take DRTT: the “one-hybrid fitness for binding NBS DNA” value is no more than 0.2.

Regarding QATD, the “one-hybrid fitness for binding NBS DNA” value was no more than 0.2.

In the case of QKTP, the “one-hybrid fitness for binding NBS DNA” value was no more than 0.2.

Turning to QTTG, the “one-hybrid fitness for binding NBS DNA” value was no more than 0.2.

In the case of QATH, the “one-hybrid fitness for binding NBS DNA” value is no more than 0.2.

With QRTT, the “one-hybrid fitness for binding NBS DNA” value was found to be 0.759.

For the variant QTTY, the “one-hybrid fitness for binding NBS DNA” value amounted to 0.301.

As for QKTT, the “one-hybrid fitness for binding NBS DNA” value worked out at 0.56.

Turning to QATT, the “one-hybrid fitness for binding NBS DNA” value came to 0.379.

As for QNTT, the “one-hybrid fitness for binding NBS DNA” value is no more than 0.2.

QTTT: the “one-hybrid fitness for binding NBS DNA” value was determined as 0.603.

Regarding ERNT, the “one-hybrid fitness for binding NBS DNA” value was no more than 0.2.

Consider SKLS, for which the “one-hybrid fitness for binding NBS DNA” value was no more than 0.2.

Take CYAV: the “one-hybrid fitness for binding NBS DNA” value was no more than 0.2.

For the variant RIEC, the “one-hybrid fitness for binding NBS DNA” value is no more than 0.2.

GTHW: the “one-hybrid fitness for binding NBS DNA” value is no more than 0.2.

Turning to QHTY, the “one-hybrid fitness for binding NBS DNA” value was no more than 0.2.

On to QHTT, for which the “one-hybrid fitness for binding NBS DNA” value came out at 0.412.

Consider QHTM, for which the “one-hybrid fitness for binding NBS DNA” value is no more than 0.2.

Turning to KWAC, the “one-hybrid fitness for binding NBS DNA” value was no more than 0.2.

As to TYFR, the “one-hybrid fitness for binding NBS DNA” value is no more than 0.2.

Turning to RRRI, the “one-hybrid fitness for binding NBS DNA” value came out at 0.451.

For the variant RCKI, the “one-hybrid fitness for binding NBS DNA” value is no more than 0.2.

As for RRKI, the “one-hybrid fitness for binding NBS DNA” value was determined as 0.607.

As to RRYI, the “one-hybrid fitness for binding NBS DNA” value is no more than 0.2.

Regarding RREI, the “one-hybrid fitness for binding NBS DNA” value is no more than 0.2.

In the case of RRVI, the “one-hybrid fitness for binding NBS DNA” value is no more than 0.2.

For the variant VLSD, the “one-hybrid fitness for binding NBS DNA” value was no more than 0.2.

Turning to DRYG, the “one-hybrid fitness for binding NBS DNA” value was no more than 0.2.

Regarding SACR, the “one-hybrid fitness for binding NBS DNA” value is no more than 0.2.

As to CRNI, the “one-hybrid fitness for binding NBS DNA” value was no more than 0.2.

Take ARTS: the “one-hybrid fitness for binding NBS DNA” value was no more than 0.2.

Turning to DRFT, the “one-hybrid fitness for binding NBS DNA” value is no more than 0.2.

With KCAT, the “one-hybrid fitness for binding NBS DNA” value is no more than 0.2.

For NRFT, the “one-hybrid fitness for binding NBS DNA” value was no more than 0.2.

As for KRAH, the “one-hybrid fitness for binding NBS DNA” value is no more than 0.2.

As to KRAT, the “one-hybrid fitness for binding NBS DNA” value worked out at 0.572.

As for KRFT, the “one-hybrid fitness for binding NBS DNA” value worked out at 0.565.

For the variant ERLC, the “one-hybrid fitness for binding NBS DNA” value was no more than 0.2.

Consider DGPR, for which the “one-hybrid fitness for binding NBS DNA” value is no more than 0.2.

On to QMWT, for which the “one-hybrid fitness for binding NBS DNA” value stood at 0.36.

In the case of QTLK, the “one-hybrid fitness for binding NBS DNA” value is no more than 0.2.

In the case of QMHG, the “one-hybrid fitness for binding NBS DNA” value is no more than 0.2.

Turning to DMRT, the “one-hybrid fitness for binding NBS DNA” value is no more than 0.2.

QMHT: the “one-hybrid fitness for binding NBS DNA” value was 0.497.

In the case of QMET, the “one-hybrid fitness for binding NBS DNA” value worked out at 0.295.

In the case of QMCT, the “one-hybrid fitness for binding NBS DNA” value amounted to 0.339.

Regarding QTLT, the “one-hybrid fitness for binding NBS DNA” value stood at 0.527.

On to QMYT, for which the “one-hybrid fitness for binding NBS DNA” value turned out to be 0.436.
